# Experimental data reported in PubChem BioAssay.
# Test system: Inhibin beta A chain (activin A)
# Assay: small molecules binding activin A – biochemical, small-molecule microarray, 635 nm fluorescence scan, primary screen (AID 1107);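 note: mouse activin A protein probed at 4.33 µg/mL on printed slides; score merges bound-protein fluorescence near 667 nm with spot signal-to-noise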
# Settings: INHBA, higher = more signal
row,Structure (SMILES),composite z-score
1,CO[C@H]1COC(=O)CC=C[C@@H](C)COC(=O)[C@H]2CCCN2C(=O)CC=C[C@H]1C,1.32
2,CC(C)=CCCC(C)=CCON=C1[C@H]2CCn3c(=O)n(-c4ccccc4)c(=O)n3[C@H]2[C@H](O)[C@@H]2O[C@H]12,0.722
3,COc1ccc(O[C@H]2C=C[C@@H](c3ccccc3)O[C@@H]2COC(=O)NCc2cccc3ccccc23)cc1,0.763
4,C#CCCCON=C1[C@H]2CCn3c(=O)n(Cc4cc5c(cc4Cl)OCO5)c(=O)n3[C@H]2[C@H](O)[C@@H]2O[C@H]12,0.0951
5,COC(=O)[C@@H]1CC[C@H](C)[C@@H](c2ccc(C)cc2)N1C(=O)c1ccc(C=NOC[C@@H](O)[C@H]2O[C@@H]3OC(C)(C)O[C@@H]3[C@H]2O)cc1,0.101
6,CCOC(=O)[C@H](CC(C)C)NC(=O)CCC1CC(OC(=O)NCc2ccc3c(c2)OCO3)CC2(CCCC(COC(=O)NCCc3ccc(Cl)cc3)O2)O1 (stereo partly specified),0.101
7,CCOC(=O)[C@H](Cc1ccccc1)NC(=O)CCC1CC(OC(=O)NCCc2ccc(F)cc2)CC2(CCCC(COC(=O)NCCOc3ccccc3)O2)O1 (stereo partly specified),-0.155
8,CC(C)=NOC(C)CN1CCCc2nc(C)c(C)cc21 (stereo unspecified),0.206
9,CCOC(=O)[C@H](Cc1ccccc1)NC(=O)CCC1CC(OC(=O)NCc2ccc3c(c2)OCO3)CC2(CCCC(COC(=O)NCCOC)O2)O1 (stereo partly specified),-0.169
10,CC(CCC(=O)OC[C@H]1O[C@H](C#Cc2ccccc2)C=C[C@@H]1Oc1ccc(C)cc1)=NO[C@H](C)c1cn([C@@H]2COC[C@H]2O)nn1,0.203
11,CCN1C(C)=C(C(=O)OC)[C@@H](c2ccccc2)N2C(=O)[C@](O)(C(=O)OC)CC(C(C)=O)=C12,0.423
12,CCOC(=O)CCN1C(=O)[C@H]2[C@H]3[C@H](O)[C@H](O)CC(=NO[C@@H]4O[C@H](CO)[C@@H](O)[C@H](O)[C@H]4O)[C@H]3CC[C@H]2C1=O,0.401
13,CCC1=NOC(CCC2CC(OC(=O)NCc3cccc4c3OCO4)CC3(CCCC(COC(=O)NCCc4ccc(Cl)cc4)O3)O2)C1 (stereo unspecified),0.0081
14,CC(C)=CCCC(C)=CCON=C1C[C@@H](O)[C@@H](O)[C@@H]2[C@@H]3C(=O)N(C4CCCCC4)C(=O)[C@@H]3CC[C@H]12,0.644
15,COC(=O)[C@@H]1CC[C@H](C)[C@@H](c2ccc(C)cc2)N1C(=O)c1ccc(C=NO[C@@H](C)c2cc(-c3c(C)cc(C)cc3C)no2)cc1,0.598
16,CCN1C(=O)[C@H]2[C@H]3[C@H](O)[C@H](O)CC(=NO[C@H](C)c4cn([C@@H]5COC[C@H]5O)nn4)[C@@H]3CC[C@H]2C1=O,-0.322
17,CC(C)=NOC[C@@H](O)[C@H]1O[C@@H]2OC(C)(C)O[C@@H]2[C@H]1O,0.5
18,COc1ccc(COC(=O)NN=C2C[C@@H](O)[C@@H](O)[C@@H]3[C@@H]4C(=O)N(C[C@@H]5CCCO5)C(=O)[C@@H]4CC[C@@H]23)cc1,0.203

row,Structure (SMILES),composite z-score
1,COc1ccc(O[C@H]2C=C[C@@H](c3ccccc3)O[C@@H]2CON=C(C)CCN2CCCc3nc(C)c(C)cc32)cc1,0.917
2,CCc1cc2c(nc1CC)CCN(CCC(C)=NOCC[C@@H]1C=C[C@H](OC(C)=O)[C@@H](COC(C)=O)O1)C2,1.29
3,CCOC(=O)[C@H](CC(C)C)NC(=O)CCC1CC(OC(=O)NCCc2ccc(F)cc2)CC2(CCCC(COC(=O)NCCCN3CCCC3=O)O2)O1 (stereo partly specified),-0.131
4,COc1ccc(COC(=O)NN=C2C[C@@H](O)[C@@H](O)[C@@H]3[C@@H]4C(=O)N(Cc5ccc6c(c5)OCO6)C(=O)[C@@H]4CC[C@H]23)cc1,0.991
5,CC(CCN1CCCCc2nc(C)c(C)cc21)=NOC[C@@H](O)[C@H]1O[C@@H]2OC(C)(C)O[C@@H]2[C@H]1O,-0.0196
6,O=C1[C@H]2CCn3c(=O)n(-c4ccccc4)c(=O)n3[C@H]2[C@H](O)[C@@H]2O[C@H]12,0.269
7,CC(C)=NO[C@H](C)c1cn([C@@H]2COC[C@H]2O)nn1,-0.0201
8,CC(CCN1CCc2nc(-c3ccccc3)c(-c3ccccc3)cc2C1)=NO[C@@H](C)c1cc(-c2c(C)cc(C)cc2C)no1,0.5
9,CC(C)CN1CCc2nc(-c3ccccc3)c3c(c2C1)CO[C@@H](C)C3,0.0576
10,CCOC(=O)CCN1C(=O)[C@H]2[C@H]3[C@H](O)[C@H](O)CC(=NOCC=C(C)CCC=C(C)C)[C@@H]3CC[C@H]2C1=O,-0.259
11,CON=C[C@@H](OC)[C@H](C)C=CCC(=O)OC,0.892
12,CCOC(=O)CCN1C(=O)[C@H]2[C@H]3[C@H](O)[C@H](O)CC(=NO[C@@H]4O[C@H](CO)[C@@H](O)[C@H](O)[C@H]4O)[C@@H]3CC[C@H]2C1=O,0.898
13,CC(CCN1CCCc2nc(C)c(C)cc21)=NO[C@H](C)c1cn([C@@H]2COC[C@H]2O)nn1,1.26
14,CC(C)(C)N1C(=O)[C@H]2[C@H]3[C@H](O)[C@H](O)CC(=NOC[C@@H](O)COCc4ccco4)[C@H]3CC[C@H]2C1=O,0.0091
15,CCOC(=O)CCN1C(=O)[C@H]2[C@@H]3C(=CC[C@H]2C1=O)C(=O)[C@H]1O[C@H]1[C@H]3O,-0.483
16,COc1ccc(COC(=O)NN=C2C[C@@H](O)[C@@H](O)[C@@H]3[C@@H]4C(=O)N(C[C@@H]5CCCO5)C(=O)[C@@H]4CC[C@H]23)cc1,0.229
17,CCN1C(=O)[C@H]2[C@H]3[C@H](O)[C@H](O)CC(=NOCC(C)C)[C@H]3CC[C@H]2C1=O,0.122
18,CC(C)=CCCC(C)=CCON=C1C[C@@H](O)[C@@H](O)[C@@H]2[C@@H]3C(=O)N(Cc4ccc5c(c4)OCO5)C(=O)[C@@H]3CC[C@H]12,1.02
